Bioassay records deposited in PubChem BioAssay by National Center for Advancing Translational Sciences (NCATS).
This is a sample that favours compounds with a hit; in the whole collection about 9.9% have one here.
Tau fibril ThT = blocks human tau fibril formation measured by thioflavin T; recombinant tau K18 P301L, heparin-induced fibrillization, ThT fluorescence; Potency, µM (highest dose often 57.4 µM), without a hit: top-dose activity, negative = inhibition, most hits filed as inhibitors; hit rate 2.1% among 270,000; active = well fitted curve in the direction sought with a large enough effect; inconclusive = small, poorly fitted or top-dose-only effect, or another doubt; inactive = no such curve, though single readings can be large; an effect the other way counts as inactive or inconclusive; note: nearly all actives have a fitted effect of over 55% in size
Target sequence (P10636 561-689 P618L limits assumed): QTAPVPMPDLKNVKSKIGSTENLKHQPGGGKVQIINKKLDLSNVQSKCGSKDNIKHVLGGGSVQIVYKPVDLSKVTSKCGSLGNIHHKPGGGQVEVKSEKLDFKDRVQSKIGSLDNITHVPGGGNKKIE
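In this qHTS, human K18 P301L tau is incubated with compound and heparin for 6 hr at 37 C, and Thioflavin T fluorescence then reports fibril load.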
JMJD2E inh = blocks human JMJD2E demethylase activity; JMJD2E catalytic domain, FDH-coupled NADH fluorescence (FDH is formaldehyde dehydrogenase); Potency, µM (titrated, usually from 57.1 µM), without a hit: at the top dose activity change, negative = inhibition, usual class: inhibitors; hit rate 1.6% among 230,000; AID 2147;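 note: 0% = wells with enzyme and -100% = buffer wells without enzyme; nearly all actives have a fitted effect of over 50% in size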
HPGD inh = blocks human HPGD enzyme activity. purified HPGD, NADH fluorescence kinetic, PGE2 substrate. Potency, µM, without a hit: top-dose activity change, negative = inhibition, actives largely listed as inhibitors. hit rate 4.3% among 150,000. P15428. AID 894
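NADH formation kinetics: reaction with 30 uM PGE2 and 1 mM NAD+ (final), 20 nM enzyme, Tris-HCl pH 8 with Tween 20, after 15 min compound preincubation at room temperature. Fluorescence change, last versus first of five reads.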
ALDH1A1 block = inhibitors of human aldehyde dehydrogenase 1A1. hit rate 7.3% among 220,000. Purified ALDH1A1, NADH fluorescence, propionaldehyde substrate. Potency, µM (top dose mostly 75.3 µM), without a hit: at the highest dose activity, negative = inhibition, actives largely listed as inhibitors;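 note: plate controls were no enzyme wells and a reference inhibitor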
Target sequence (P00352 whole entry, looked up): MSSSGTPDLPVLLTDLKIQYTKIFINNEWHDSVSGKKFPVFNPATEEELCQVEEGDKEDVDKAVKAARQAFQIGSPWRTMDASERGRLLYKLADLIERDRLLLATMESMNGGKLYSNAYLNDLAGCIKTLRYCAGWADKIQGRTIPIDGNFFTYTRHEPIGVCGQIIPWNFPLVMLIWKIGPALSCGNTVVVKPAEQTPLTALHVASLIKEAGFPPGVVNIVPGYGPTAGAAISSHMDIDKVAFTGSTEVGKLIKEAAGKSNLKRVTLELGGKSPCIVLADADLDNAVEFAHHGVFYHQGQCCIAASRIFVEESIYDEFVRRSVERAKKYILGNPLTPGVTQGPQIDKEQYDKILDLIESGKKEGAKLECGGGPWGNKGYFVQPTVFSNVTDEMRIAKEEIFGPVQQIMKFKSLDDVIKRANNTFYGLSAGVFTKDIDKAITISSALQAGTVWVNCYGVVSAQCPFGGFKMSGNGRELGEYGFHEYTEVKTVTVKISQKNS
Tau FP inhib = inhibitors of human tau fibril formation; P10636; K18 P301L tau heparin fibrillization, Alexa594 FP, 6 h; Potency, µM (series often up to 57.7 µM), inactives show at the top dose activity, negative = inhibition, actives largely listed as inhibitors; hit rate 0.39% among 280,000; AID 1468; active = well fitted curve in the direction sought with a large enough effect; inconclusive = small, poorly fitted or top-dose-only effect, or another doubt; inactive = no such curve, though single readings can be large; an effect the other way counts as inactive or inconclusive; note: nearly all actives have a fitted effect of over 55% in size
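K18 P301L tau (15 uM unlabeled/0.24 uM Alexa 594-labeled, final) + compound + heparin 20 uM final; 100 mM NaOAc pH 7; 6 hr 37 C; ThT 30 uM final added, 1 hr RT; FP ex 555/em 632 nm.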
Tau fluor cs = counter-screen for tau fibril formation inhibitors. tau K18 P301L (four-repeat tau fragment) Alexa594 fluorescence, heparin fibrillization. Potency, µM (top dose mostly 57.7 µM), inactives show at the top dose activity change, negative = decrease. hit rate 0.93% among 280,000; active = well fitted curve in the direction sought with a large enough effect; inconclusive = small, poorly fitted or top-dose-only effect, or another doubt; inactive = no such curve, though single readings can be large; an effect the other way counts as inactive or inconclusive; note: nearly all actives have a fitted effect of over 55% in size
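Human K18 P301L tau (15 uM unlabeled plus 0.24 uM Alexa 594-labeled, final) in 100 mM sodium acetate pH 7 was mixed with compound and 20 uM heparin and incubated 6 hr at 37 C.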
Numbers without * were called inactive; ? = inconclusive; . = not tested or not shown; [ ] = another dose, or the depositor's remark. Unless noted, calls come from the whole dose curve; as a rule, active = well fitted inhibition curve with a large enough effect (not every such curve was filed as active); inconclusive = small, poorly fitted or top-dose-only effect, or another doubt; inactive = no such curve, though single readings can be large or run the other way. Unless noted, % is set by controls: 0 for no effect and ±100 for the full control effect; potency is the fitted concentration of half-maximal effect.

SMILES | Tau fibril ThT | JMJD2E inh | HPGD inh | ALDH1A1 block | Tau FP inhib | Tau fluor cs
Cc1nc(SCC(=O)Nc2ccccn2)n[nH]1 | 1.9% | -4.0% | . | 2.9% | 4.5% | 9.6%
Cc1ccccc1N1C(=O)CC(N(O)c2ccccc2)C1=O (stereo unspecified) | -9.3% | 5.2% | -6.4% | ? | -5.8% | -6.0%
Clc1nc2ccccc2nc1Cl | . | . | -9.7% | -9.5% | . | .
Cc1ccc(S(=O)(=O)NCCC(=O)Nc2ccc(Cl)c(Cl)c2)cc1C | 7.5% | 5.5% | . | ? | 14.1µM* | ?
COC(=O)COc1cc(Br)c(/C=C2/SC(=O)N(CC(=O)N3CCCC3)C2=O)cc1OC | -12.5% | -25.2% | -22.6% | 20µM* | -2.5% | -5.7%
Cc1cccc(NC(=S)N=Nc2c(O)n(CN3CCOCC3)c3ccccc23)c1C | ? | 10.3% | -11.8% | 4.7% | -4.6% | 11.2µM*[quencher]
COCOc1cc(OC)ccc1C(=O)/C=C/c1cccc(C(F)(F)F)c1 | -8.3% | 9.4% | -4.3% | -4.1% | 3.9% | -4.2%
O=C(O)CCCCCCCCCCCc1ccccc1 | ? | 7.0% | . | 4.2% | 11.6% | 4.3%
O=C(Cn1nc(-c2ccc(F)cc2)ccc1=O)Nc1ccc(C(=O)NC2CC2)cc1 | -5.0% | -1.6% | 28.2µM* | 4.6% | -7.9% | -9.7%
Cc1cc(C(=O)NCc2cccs2)cs1 | 4.2% | 1.1% | 28.2µM* | 2.3% | 14.5% | 11.5%
Cc1ccc(Nc2nnc(-c3ccc(C)c(S(=O)(=O)N4CCOCC4)c3)c3ccccc23)c(C)c1 | ? | . | . | . | 5.1% | -19.8%
CCS(=O)(=O)CCSc1nc2ccccc2s1 | 2.4% | -1.0% | -12.1% | ? | -9.1% | -4.5%
CCCCCCn1cnc2c(c1=O)c1nc3ccccc3nc1n2/N=C/c1ccco1 | -14.5% | ? | -23.2% | 25.1µM* | 3.8% | -11.2%
Cc1nc2ccccc2c2oc(C(=O)N3CCc4ccccc4C3)cc12 | ? | 0.4% | -9.7% | 25.1µM* | 5.7% | -6.8%
COC(=O)CCN(C)CCC(=O)OC | -2.4% | 3.2% | -9.9% | 12.7% | -0.1% | 1.6%
COc1cc(C(=O)NCCNC(=O)C2CCCNC2=O)cc(OC)c1OC (stereo unspecified) | -2.9% | 17.8% | . | . | 4.0% | -7.1%
Oc1c(C=Nc2ccccc2)sc(=S)n1Cc1ccccc1 | 0.1% | 14.0% | . | 1.41µM* | -13.1% | ?
O=C(Cn1cc(C(F)(F)F)ccc1=O)N/N=C/c1ccc(F)cc1 | 2.5% | -6.8% | . | 7.3% | -8.7% | -6.7%
COc1cc(/C=N/NC(=O)c2ccc(C)nc2)cc([N+](=O)[O-])c1O | ? | ? | . | -3.5% | 0.9% | -13.8%
COc1ccc(Nc2ncc(C(=O)O)c3ccccc23)cc1 | -17.3% | -2.7% | -11.2% | 4.3% | 3.2% | -14.2%
CC1CCN(c2c(NCC3CCC(C(=O)N4CCc5ccccc5C4)CC3)c(=O)c2=O)CC1 (stereo unspecified) | -15.1% | 4.9% | 2.51µM* | -2.3% | 1.4% | -10.2%
Clc1ccc(-c2noc3ncnc(NCCc4ccccc4)c23)cc1 | -10.5% | . | . | . | -7.6% | -27.4%
N#C/C(=C\c1ccco1)Sc1nc2ccccc2s1 | -14.6% | -20.7% | 10µM* | 12.6µM* | -0.3% | -24.9%
O=C(COc1cnc2ccccc2n1)NCCC1=CCCCC1 | -4.4% | 41.5% | -15.4% | 11.2µM* | 0.5% | 0.5%
Nn1cnnc1SC1CCCCC1NS(=O)(=O)c1ccccc1 (stereo unspecified) | -1.5% | 6.5% | -5.9% | 10µM* | -1.1% | -2.2%
SMILES | Tau fibril ThT | JMJD2E inh | HPGD inh | ALDH1A1 block | Tau FP inhib | Tau fluor cs
CCC1CN(C(=O)N2CCC(C(=O)NCc3cccc(C)c3)CC2)c2ccccc2O1 (stereo unspecified) | -8.2% | . | . | . | -1.3% | ?
Cc1cc(C)c2cc(CN(Cc3nnnn3C3CCCCC3)CC3CCCO3)c(=O)[nH]c2c1 (stereo unspecified) | ? | ? | -3.4% | 4.47µM* | 7.9% | -5.0%
CC1CN(C(=O)/C(C#N)=C2\N=C(NC(=O)c3ccccc3Cl)c3ccccc32)CC(C)O1 (stereo unspecified) | -4.5% | 2.9% | -13.3% | ? | 0.6% | 1.0%
COc1ccccc1C(=O)Nc1sc(Nc2ccccc2)nc1C(N)=O | 3.16µM* | . | . | . | ? | 7.08µM*[quencher]
CCOc1cc(C=O)cc(Br)c1OCC(=O)NCCc1ccccc1 | ? | -8.3% | . | 6.31µM* | 9.5% | -1.3%
COc1ccc(C2C(C(=O)N3CCCC3)c3cc(OC)c(OC)cc3C(=O)N2C)cc1 (stereo unspecified) | -1.9% | -13.7% | -3.8% | 4.4% | -12.0% | -2.5%
Cc1cn2c(=O)cc(COC(=O)c3cccc(NC(=O)C(C)Oc4ccccc4)c3)nc2s1 (stereo unspecified) | -9.2% | . | . | . | 1.4% | 1.0%
Cc1ccc(C(=O)/C=C/C(=O)c2ccc(C)cc2)cc1 | -10.3% | -10.5% | . | 0.891µM* | -6.6% | 2.8%
N[C@H](CCC(=O)N[C@H](CSN=O)C(=O)NCC(=O)O)C(=O)O | 22.4µM* | ? | 11.2µM* | -12.1% | ? | -22.3%
CS(=O)(=O)N1CCN(c2ccc([N+](=O)[O-])c(NCc3cccnc3)c2)CC1 | 19.3% | 2.4% | . | -7.9% | 3.9% | 13.8%
O=C(O)c1ccc2c(c1)C(=O)N(N1C(=O)c3ccccc3C1=O)C2=O | -5.7% | 2.8% | -8.8% | -7.4% | -5.2% | 1.6%
Cc1ccccc1Oc1cccc(C(=O)/C(C#N)=C/N(C)C)c1 | -7.8% | 6.8% | ? | -5.9% | 4.5% | -11.0%
CCOC(=O)C1(Cc2ccc(Cl)cc2)CCN(C(=O)c2cc(C)nc(C)n2)CC1 | -8.9% | 8.8% | . | -0.4% | -5.2% | -4.7%
CC1CCN(C(=O)C2CCN(S(=O)(=O)c3cccnc3)CC2)CC1 | -4.3% | 1.6% | -21.4% | -5.5% | 3.6% | 0.0%
CCOC(=O)C1CCCN(C(=O)c2ccc3c(c2)sc2nc(-c4cccc(OC)c4)cn23)C1 (stereo unspecified) | -13.6% | . | . | . | 8.5% | -4.5%
Cc1ccc(C)c(OCCCC(=O)Nc2nccs2)c1 | -13.3% | 4.6% | -14.9% | 7.1% | 3.0% | -9.4%
O=C(NN=C1C2CC3CC(C2)CC1C3)c1cccc(S(=O)(=O)N2CCOCC2)c1 | 7.4% | 22.6% | 0.0% | ? | 11.1% | 1.0%
O=C(Nc1ccc(N2CCCCC2)c(Cl)c1)c1ncn[nH]1 | 0.1% | 1.3% | 12.6µM* | -6.3% | -2.2% | -1.7%
CCCCCCCCCc1nc2sc3c(c2c(=O)n1NC(=O)c1ccccc1[N+](=O)[O-])CC(C)(C)OC3 | 7.2% | 1.1% | -9.2% | 1.41µM* | 5.4% | 13.5%
Cc1ccc(N=C2NC(=O)/C(=C\c3ccc(C)s3)S2)cc1 | ? | 9.7% | . | 1.4% | -12.5% | -14.5%
COCc1ccc([C@@H]2C[C@H]3CN(Cc4ccccc4C)C(=O)[C@]34CCCN24)o1 | -16.2% | 0.6% | . | 20µM* | -5.7% | 0.3%
